This passage reports Percent Effect results from ChEMBL document CHEMBL3988442, “University of Dundee, Small-Polar-MMV Screening Library” (2021).

Design in all cases: scale not given: direction of the effect not stated beside the values
In test [1] the target is Protein translocase subunit SecA (Escherichia coli (strain K12)) (UniProt P10408). As to the kind of experiment: Assay to Identify E. coli SecA ATPase Inhibitors. The following applies: 30 µM. The format is functional.
Test [2] concerns the target T1, Ubiquitin-activating enzyme e1, putative (Leishmania donovani (strain BPK282A1)) (UniProt E9BSI1).
T1 sequence (whole entry): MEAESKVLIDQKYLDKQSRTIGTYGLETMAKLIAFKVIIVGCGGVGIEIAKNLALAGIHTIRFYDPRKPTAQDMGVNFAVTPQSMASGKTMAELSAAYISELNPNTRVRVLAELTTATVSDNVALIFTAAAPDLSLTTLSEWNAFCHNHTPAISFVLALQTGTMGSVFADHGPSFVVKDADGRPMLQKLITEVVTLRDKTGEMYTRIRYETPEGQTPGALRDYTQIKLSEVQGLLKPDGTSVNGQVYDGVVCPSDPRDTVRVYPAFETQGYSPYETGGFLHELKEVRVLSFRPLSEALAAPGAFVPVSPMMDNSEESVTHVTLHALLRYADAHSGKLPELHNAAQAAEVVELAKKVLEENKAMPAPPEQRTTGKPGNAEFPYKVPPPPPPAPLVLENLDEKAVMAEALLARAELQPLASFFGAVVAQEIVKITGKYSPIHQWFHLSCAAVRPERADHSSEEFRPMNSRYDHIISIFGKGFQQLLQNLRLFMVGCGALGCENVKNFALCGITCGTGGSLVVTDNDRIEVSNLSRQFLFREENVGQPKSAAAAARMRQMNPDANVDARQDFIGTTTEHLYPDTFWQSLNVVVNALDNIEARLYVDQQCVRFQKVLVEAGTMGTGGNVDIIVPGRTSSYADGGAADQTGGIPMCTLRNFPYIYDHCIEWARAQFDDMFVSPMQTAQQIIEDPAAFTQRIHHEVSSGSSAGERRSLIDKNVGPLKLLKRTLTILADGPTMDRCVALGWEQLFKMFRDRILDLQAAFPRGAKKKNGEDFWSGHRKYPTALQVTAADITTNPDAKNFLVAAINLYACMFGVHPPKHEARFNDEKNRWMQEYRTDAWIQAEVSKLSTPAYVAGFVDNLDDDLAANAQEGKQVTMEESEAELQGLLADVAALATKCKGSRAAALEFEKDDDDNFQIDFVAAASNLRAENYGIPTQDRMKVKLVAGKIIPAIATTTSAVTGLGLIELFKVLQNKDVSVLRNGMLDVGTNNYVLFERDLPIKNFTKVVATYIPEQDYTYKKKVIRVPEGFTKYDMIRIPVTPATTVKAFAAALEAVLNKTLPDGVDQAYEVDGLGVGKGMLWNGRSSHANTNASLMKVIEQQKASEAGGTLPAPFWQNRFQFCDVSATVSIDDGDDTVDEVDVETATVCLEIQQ
The test is described as follows: Leishmania donovani Ubiquitin Activating Enzyme (LdE1). The test is classed as functional. The following applies: 30 µM.

Test [3] has as its target AMP-activated protein kinase, AMPK (Homo sapiens) (UniProt P54646+O43741+P54619+Q9UGJ0+Q9Y478+Q13131+Q9UGI9). As to the kind of experiment: AMP-dependent Kinase enzyme assay. An in vitro enzyme assay that detects ADP turnover that is directly proportional to AMPK activity. This uses naive AMPK that is activated during the assay with MK-8722. The format is functional. The following applies: 30 µM.

The target of test [4] is Sialic acid-binding Ig-like lectin 9 (Homo sapiens) (UniProt Q9Y336). The test is described as follows: Hs-Siglec9 ALPHAscreen SOP 20170721. Particulars: 10 µM. In general terms: In Alpha technology, singlet oxygen from a donor bead excites a nearby acceptor bead.
Sequence of Sialic acid-binding Ig-like lectin 9 (Homo sapiens) (Q9Y336 whole entry): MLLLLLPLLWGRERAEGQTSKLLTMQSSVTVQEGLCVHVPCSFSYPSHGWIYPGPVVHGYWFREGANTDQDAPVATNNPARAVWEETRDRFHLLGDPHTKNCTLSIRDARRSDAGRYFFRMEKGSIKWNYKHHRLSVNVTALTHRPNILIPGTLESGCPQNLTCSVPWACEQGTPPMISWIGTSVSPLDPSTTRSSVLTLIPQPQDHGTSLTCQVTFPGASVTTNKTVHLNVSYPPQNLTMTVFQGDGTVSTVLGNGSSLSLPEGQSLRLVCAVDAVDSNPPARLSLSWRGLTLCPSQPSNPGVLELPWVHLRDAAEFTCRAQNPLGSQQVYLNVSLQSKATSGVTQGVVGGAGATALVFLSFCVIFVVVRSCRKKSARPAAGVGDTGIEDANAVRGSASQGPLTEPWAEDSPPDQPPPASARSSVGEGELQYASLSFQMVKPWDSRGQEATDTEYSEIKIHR
A further test concerns Trypanosoma cruzi. As to the kind of experiment: Trypanosoma cruzi phosphomannomutase and mannose-1-phosphate guanylyltransferase assay. The test is classed as functional. Particulars: 10 µM.
The target in test [5] is T2, Arginase-2, mitochondrial (Homo sapiens) (UniProt P78540).
T2 sequence (whole entry): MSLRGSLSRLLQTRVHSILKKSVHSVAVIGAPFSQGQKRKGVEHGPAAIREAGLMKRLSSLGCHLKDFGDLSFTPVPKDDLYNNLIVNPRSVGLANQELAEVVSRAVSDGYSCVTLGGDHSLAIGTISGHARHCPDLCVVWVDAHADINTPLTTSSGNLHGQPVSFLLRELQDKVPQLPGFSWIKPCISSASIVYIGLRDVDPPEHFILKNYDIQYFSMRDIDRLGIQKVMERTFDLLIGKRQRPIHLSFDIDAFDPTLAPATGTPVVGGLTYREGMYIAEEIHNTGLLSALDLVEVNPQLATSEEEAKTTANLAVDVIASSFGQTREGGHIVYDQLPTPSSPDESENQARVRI
The test is described as follows: in vitro enzyme assay to detect the production of urea directly proportional to the activity of Arginase II. Also: in the data most compounds retested in dose-response had high values. The format is functional. Particulars: 33.3 µM.

The target of test [6] is T3, Proteasome subunit beta (Trypanosoma cruzi) (UniProt O96673).
T3 sequence (whole entry): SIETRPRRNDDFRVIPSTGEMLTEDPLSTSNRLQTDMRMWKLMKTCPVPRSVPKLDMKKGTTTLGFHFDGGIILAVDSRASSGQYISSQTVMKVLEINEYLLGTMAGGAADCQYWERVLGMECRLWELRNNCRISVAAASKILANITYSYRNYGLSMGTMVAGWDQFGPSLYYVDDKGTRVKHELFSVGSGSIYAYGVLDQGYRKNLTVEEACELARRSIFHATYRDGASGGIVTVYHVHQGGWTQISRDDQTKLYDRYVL
The test is described as follows: Trypanosoma cruzi proteasome chymotrypsin-like activity (TcProtChymo) assay. Also: in the data most compounds retested in dose-response had high values. Particulars: 9.37 µM. The test is classed as functional.

The species entered for another test is Homo sapiens. The test is described as follows: To identify inhibition of the IFN signalling (Jak-Stat) pathway via expression of an eGFP reporter gene under the control of an IFN-stimulated response element (ISRE) containing MxA promoter. Particulars: 30 µM. The test is classed as functional.
For test [7], the target named is T4, Tyrosyl-tRNA synthetase, putative (Trypanosoma cruzi (strain CL Brener)) (UniProt Q4DSP6).
T4 sequence (whole entry): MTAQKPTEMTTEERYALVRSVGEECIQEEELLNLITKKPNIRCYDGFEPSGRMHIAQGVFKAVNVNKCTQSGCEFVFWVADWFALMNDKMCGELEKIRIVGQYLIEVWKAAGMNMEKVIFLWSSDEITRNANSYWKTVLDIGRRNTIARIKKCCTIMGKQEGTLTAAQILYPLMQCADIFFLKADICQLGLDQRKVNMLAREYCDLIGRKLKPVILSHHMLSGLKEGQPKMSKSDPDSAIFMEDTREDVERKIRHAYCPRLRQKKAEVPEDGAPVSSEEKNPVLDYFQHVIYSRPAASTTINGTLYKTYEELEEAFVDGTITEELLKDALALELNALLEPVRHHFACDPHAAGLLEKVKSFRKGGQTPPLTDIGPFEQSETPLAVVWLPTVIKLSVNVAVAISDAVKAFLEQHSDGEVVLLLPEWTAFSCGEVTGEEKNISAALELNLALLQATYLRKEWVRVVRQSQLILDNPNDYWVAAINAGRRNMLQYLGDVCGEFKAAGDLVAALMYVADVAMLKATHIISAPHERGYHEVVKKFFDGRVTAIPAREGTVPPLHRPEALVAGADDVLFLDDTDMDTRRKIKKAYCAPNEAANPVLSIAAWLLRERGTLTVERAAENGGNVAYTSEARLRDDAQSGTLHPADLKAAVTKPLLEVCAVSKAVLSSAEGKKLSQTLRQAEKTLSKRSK
The test is described as follows: Trypanosoma cruzi tyrosyl tRNA synthetase (TcYRS) _High Tyrosine SOP. Also: in the data most compounds retested in dose-response had high values. The format is functional. The following applies: 30 µM.

In test [8] the target is T4, Tyrosyl-tRNA synthetase, putative (Trypanosoma cruzi (strain CL Brener)). As to the kind of experiment: Trypanosoma cruzi tyrosyl tRNA synthetase (TcYRS) SOP. The format is functional. The following applies: 30 µM.
Test [9] has as its target Chromo domain-containing protein 1 (Saccharomyces cerevisiae (strain ATCC 204508 / S288c) (Baker's yeast)) (UniProt P32657). As to the kind of experiment: ScCHD-1 Enzyme Inhibition Assay. Also: in the data most compounds retested in dose-response had high values. The format is functional. Particulars: 30 µM.

For some of these results: Results with a measured potency or affinity are listed apart.

Sequence of Protein translocase subunit SecA (Escherichia coli (strain K12)) (P10408 whole entry): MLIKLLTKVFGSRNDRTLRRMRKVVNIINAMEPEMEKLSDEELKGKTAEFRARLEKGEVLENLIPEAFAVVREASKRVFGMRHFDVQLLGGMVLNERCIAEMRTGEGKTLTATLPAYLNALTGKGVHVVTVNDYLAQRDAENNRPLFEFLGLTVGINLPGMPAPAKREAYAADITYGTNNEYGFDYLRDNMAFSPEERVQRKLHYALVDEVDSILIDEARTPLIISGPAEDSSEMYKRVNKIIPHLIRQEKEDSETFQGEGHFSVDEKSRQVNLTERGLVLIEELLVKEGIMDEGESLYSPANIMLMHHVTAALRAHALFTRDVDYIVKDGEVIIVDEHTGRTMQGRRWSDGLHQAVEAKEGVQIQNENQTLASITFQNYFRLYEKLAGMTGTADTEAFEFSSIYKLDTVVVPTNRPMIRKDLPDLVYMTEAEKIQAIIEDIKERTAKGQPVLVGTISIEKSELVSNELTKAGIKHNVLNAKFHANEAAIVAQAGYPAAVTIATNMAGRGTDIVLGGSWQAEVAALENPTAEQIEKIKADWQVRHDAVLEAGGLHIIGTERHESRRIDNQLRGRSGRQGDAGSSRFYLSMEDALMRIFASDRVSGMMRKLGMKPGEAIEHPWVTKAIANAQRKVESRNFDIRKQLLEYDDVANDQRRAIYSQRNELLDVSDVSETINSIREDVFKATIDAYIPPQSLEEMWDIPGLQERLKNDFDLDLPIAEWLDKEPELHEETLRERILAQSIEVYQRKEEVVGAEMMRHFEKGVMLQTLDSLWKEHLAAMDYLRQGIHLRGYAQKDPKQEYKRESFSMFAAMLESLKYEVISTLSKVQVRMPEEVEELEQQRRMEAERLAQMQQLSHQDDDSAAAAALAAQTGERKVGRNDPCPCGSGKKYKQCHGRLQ
Sequence of Chromo domain-containing protein 1 (Saccharomyces cerevisiae (strain ATCC 204508 / S288c) (Baker's yeast)) (P32657 whole entry, the tested form may be a part): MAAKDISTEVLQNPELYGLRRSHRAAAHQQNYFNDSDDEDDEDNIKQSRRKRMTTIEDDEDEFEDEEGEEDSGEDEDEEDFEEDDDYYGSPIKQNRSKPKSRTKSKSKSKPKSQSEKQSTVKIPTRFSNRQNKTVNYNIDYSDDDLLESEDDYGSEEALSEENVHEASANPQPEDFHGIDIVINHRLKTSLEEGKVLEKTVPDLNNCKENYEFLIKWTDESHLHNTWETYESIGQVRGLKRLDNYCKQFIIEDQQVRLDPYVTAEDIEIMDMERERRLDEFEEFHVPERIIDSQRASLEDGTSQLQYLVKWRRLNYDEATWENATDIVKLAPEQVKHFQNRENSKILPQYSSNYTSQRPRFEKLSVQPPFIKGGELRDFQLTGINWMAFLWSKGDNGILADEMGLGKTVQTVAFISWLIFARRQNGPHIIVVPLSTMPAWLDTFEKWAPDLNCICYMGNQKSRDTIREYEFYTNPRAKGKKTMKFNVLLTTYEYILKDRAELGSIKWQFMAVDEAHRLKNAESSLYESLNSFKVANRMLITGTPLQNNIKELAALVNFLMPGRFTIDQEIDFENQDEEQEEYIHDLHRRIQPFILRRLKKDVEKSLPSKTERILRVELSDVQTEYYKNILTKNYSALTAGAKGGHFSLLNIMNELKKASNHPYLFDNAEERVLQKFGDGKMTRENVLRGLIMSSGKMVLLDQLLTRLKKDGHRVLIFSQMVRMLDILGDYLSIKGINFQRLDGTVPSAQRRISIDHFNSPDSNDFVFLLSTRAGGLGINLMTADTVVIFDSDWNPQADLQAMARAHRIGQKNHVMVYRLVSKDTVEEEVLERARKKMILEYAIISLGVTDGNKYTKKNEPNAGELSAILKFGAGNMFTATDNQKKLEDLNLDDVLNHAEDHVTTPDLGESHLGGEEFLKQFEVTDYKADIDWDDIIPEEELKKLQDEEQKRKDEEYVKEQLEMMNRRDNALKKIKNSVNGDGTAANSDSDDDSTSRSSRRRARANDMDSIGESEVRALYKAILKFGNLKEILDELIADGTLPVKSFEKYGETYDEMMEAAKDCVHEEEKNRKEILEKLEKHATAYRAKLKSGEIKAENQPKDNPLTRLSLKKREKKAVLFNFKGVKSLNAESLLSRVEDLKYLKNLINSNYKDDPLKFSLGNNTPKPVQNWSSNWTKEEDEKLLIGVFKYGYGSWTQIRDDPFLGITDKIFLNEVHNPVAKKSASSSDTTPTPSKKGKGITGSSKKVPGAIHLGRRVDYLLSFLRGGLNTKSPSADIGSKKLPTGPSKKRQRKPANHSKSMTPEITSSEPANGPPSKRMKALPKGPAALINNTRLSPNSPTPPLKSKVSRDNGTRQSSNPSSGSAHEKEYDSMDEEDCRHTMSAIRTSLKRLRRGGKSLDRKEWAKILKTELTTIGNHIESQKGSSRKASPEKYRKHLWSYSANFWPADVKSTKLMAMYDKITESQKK

Consider `CN(C)C(=O)N1C[C@@H]2CCCO[C@@H]2[C@H](N(C)Cc2ccco2)C1`, for which the Percent Effect is -3.04% in test [1]; 13.7% in [2]; 2.03% in test [3]; 7.85% in test [4]; 6.55% with Trypanosoma cruzi; -5.99% in test [5]. Further, the Percent Effect in test [6] is 8.99%; in the test filed under Homo sapiens, -3.94%; in test [7] it was 4.17%; in test [8], 13.6%; in test [9] it was -11.2%.
Consider `NC(=O)C1CN(C(=O)Nc2cc(Cl)cc(Cl)c2)CCO1` (stereo unspecified), for which the Percent Effect was -2.58% in [1]; 0% in [2]; 0.0499% in test [3]; 4.99% in test [4]; 4.17% in the test with Trypanosoma cruzi; -3.19% in test [5]. Moreover, the Percent Effect in test [6] is 12.1%; in the test filed under Homo sapiens, 22.7%; in test [7], 4.17%; in [8], 11.1%; in test [9], 2.8%.
`Cc1cnc(CN(C)C2CCN(CCc3ccccn3)CC2)cn1`: the Percent Effect in [1] was -1.96%; in [2], 13.5%; in test [3], -8.24%; in [4], -5.72%; with Trypanosoma cruzi, 5.48%; in [5], -3.88%. In addition, the Percent Effect in test [6] is 14.5%; in the test filed under Homo sapiens, 13.7%; in test [7] it was 7.92%; in [8], 15.8%; in [9], -6.34%.
For the compound `CNC(=O)c1cccc(C2CNCCN2C)c1` (stereo unspecified), the Percent Effect was 1.64% in test [1]; 14.9% in test [2]; 4.3% in [3]; -1.87% in test [4]; -2.96% with Trypanosoma cruzi; 7.19% in [5]. For the same compound, the Percent Effect in test [6] was 12.2%; in the test listed under Homo sapiens, -5.37%; in [7], 0%; in test [8], 6.49%; in test [9] it was -5.34%.
In the case of `CNC(=O)c1cc2c(nc1NCC1CC1)CCN(S(=O)(=O)C1CC1)CC2`, the Percent Effect in test [1] is -0.616%; in test [2], 18.2%; in test [3] it was 3.29%; in test [4], -14.9%; with Trypanosoma cruzi it was -2.86%; in test [5], 8.39%. Besides, the Percent Effect is 9.75% in [6]; 33.1% in the test listed under Homo sapiens; -1.06% in [7]; 11.5% in [8]; -8.62% in test [9].
Consider `Cc1nnc(CN2CCC(N(C)Cc3nnc(C4CC4)n3C)C2)o1` (stereo unspecified), for which the Percent Effect in [1] is -3.08%; in test [2], 16.2%; in [3] it was -9.74%; in test [4], -7.84%; in the test on Trypanosoma cruzi, -6.32%; in test [5] it was -1.2%. For the same compound, the Percent Effect in [6] was 5.04%; in the test filed under Homo sapiens, 20.7%; in [7], 4.43%; in test [8], 11.1%; in test [9], -4.72%.
`Cc1nc(C)c2c(n1)CCN(C(=O)CC1CC1)CC2`: the Percent Effect in test [1] is 3.82%; in test [2], 10.8%; in test [3], 4.71%; in test [4], -10.8%; in the test with Trypanosoma cruzi, -5.57%; in test [5] it was 2.87%. The Percent Effect in [6] was 21.2%; in the test filed under Homo sapiens, 10.2%; in test [7], 3.24%; in test [8], 12.8%; in test [9] it was -3.91%.
Regarding `Cc1ccc(-c2cc(CNC(=O)N3CCC(CO)CC3)on2)cc1`, the Percent Effect in test [1] was -2.94%; in test [2] it was 21.6%; in test [3] it was 1.9%; in [4] it was -3.05%; in the test on Trypanosoma cruzi, -4.74%; in [5], -0.185%. Also, the Percent Effect in test [6] is 14.9%; in the test filed under Homo sapiens, 14%; in test [7], 6.93%; in [8], 13.4%; in test [9], -4.09%.
As to `O=C(NCC1CC1)C1CN(C(=O)c2cccnc2)CC12CCOCC2` (stereo unspecified), the Percent Effect in test [1] is -0.919%; in [2] it was 13%; in [3] it was 2.21%; in test [4] it was 6.47%; in the test with Trypanosoma cruzi, -0.296%; in [5] it was -0.645%. Besides, the Percent Effect in test [6] was 13.6%; in the test listed under Homo sapiens it was 18.6%; in test [7] it was 5.29%; in test [8], 14.1%; in test [9], -4.19%.
As for `CCn1nc2c(cc1=O)CN(Cc1nc3ccccc3c(=O)[nH]1)CC2`, the Percent Effect in [1] is -5.88%; in [2] it was 5.48%; in [3] it was -24.8%; in test [4] it was -1.63%; with Trypanosoma cruzi, -1.57%; in [5], -1.36%. Besides, the Percent Effect in [6] was 18.3%; in the test filed under Homo sapiens it was 10.3%; in test [7] it was 6.45%; in [8] it was 10%; in test [9] it was -4.67%.
For `CN1CC(=O)N(c2cnn(C)c2)CC12CCN(Cc1ccccc1)C2` (stereo unspecified), the Percent Effect was -4.4% in test [1]; 5.48% in test [2]; -2.44% in test [3]; 7.88% in test [4]; 10.3% with Trypanosoma cruzi; -4.39% in [5]. Moreover, the Percent Effect in [6] was 4.02%; in the test listed under Homo sapiens, -7.57%; in test [7] it was 5.21%; in [8], 8.64%; in test [9] it was -4.55%.
